From PubChem BioAssay (NCATS)
Results filed as inconclusive are left out. Where a call stands in place of a potency, no number is given. Active and inactive are the calls of the source. Calls come from the whole dose curve; as a rule, active = well fitted inhibition curve with a large enough effect; inconclusive = small, poorly fitted or top-dose-only effect; inactive = flat fitted curve, though single readings scatter.

Test system: P94_40
Assay: qHTS profiling for inhibitors of Plasmodium falciparum proliferation (AID 504749); note: nearly all actives have a fitted effect of over 60% in size
Conditions: P. falciparum in erythrocytes, SYBR Green DNA, 72 h; series mostly up to 28.7 µM
Outline: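 Infected RBCs, 0.3% parasitemia/2.5% Hct final; cpd 72 h, 37 C, 5% CO2; lysis buffer with saponin/triton/SYBR Green I, o/n RT dark; FI 485/535; norm. to artemisinin (0.29 uM) and DMSO.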
Potency is the fitted concentration of half-maximal effect.

SMILES | Potency
CO[C@H](C(=O)[C@@H](O)[C@@H](C)O)C1Cc2cc3cc(O[C@H]4C[C@@H](O[C@H]5C[C@@H](O)[C@H](O)[C@@H](C)O5)[C@@H](O)[C@@H](C)O4)c(C)c(O)c3c(O)c2C(=O)[C@H]1O[C@H]1C[C@@H](O[C@H]2C[C@@H](O[C@H]3C[C@](C)(O)[C@H](O)[C@@H](C)O3)[C@H](O)[C@@H](C)O2)[C@H](O)[C@@H](C)O1 (stereo partly drawn) | 112 nM (active)
O=C(O)c1cc(O)c2c(c1)[O][Bi][O]2 | inactive
NC(=O)c1ncn(C2OC(CO)C(O)C2O)n1 (stereo not drawn) | inactive
CC[N+](C)(C)Cc1ccccc1Br | inactive
Nc1ncnc2c1ncn2[C@@H]1O[C@H](COP(=O)(O)OP(=O)(O)OP(=O)(O)O)[C@@H](O)[C@H]1O | inactive
CCCCCCCCCCCCCCCC(=O)OCC(COC(=O)CCCCCCCCCCCCCCC)OC(=O)CCCCCCCCCCCCCCC | inactive
CCCC(=O)O[C@]1(C(=O)CCl)[C@H](C)C[C@@H]2[C@H]3CCC4=CC(=O)C=C[C@]4(C)[C@@]3(F)C(=O)C[C@@]21C | 4470 nM (active)
CC(C)(C)C(=O)OCOC(=O)[C@@H]1N2C(=O)[C@@H](N=CN3CCCCCC3)[C@H]2SC1(C)C | inactive
O=S(=O)(O)O | inactive
Cc1ccccc1OCC(O)CNCCOc1ccc(C(N)=O)cc1 (stereo not drawn) | inactive
CCCCC/C=C\C/C=C\CCCCCCCC(=O)O | inactive
C[C@@H]1CCC2[C@@H](C)[C@@H](O)O[C@@H]3O[C@@]4(C)CC[C@@H]1[C@@]23OO4 (stereo partly drawn) | 1 nM (active)
Nc1c(N=Nc2ccc(-c3ccc(N=Nc4cc(S(=O)(=O)O)c5ccccc5c4N)cc3)cc2)cc(S(=O)(=O)O)c2ccccc12 | inactive
